# This is a sample that favours compounds with a hit; in the whole collection about 22% have one here.
# CYP2C9 activ = activators of human CYP2C9 | P11712 | recombinant CYP2C9, luciferin-H conversion, luminescence; active compounds read high; factor 1 = untreated enzyme, 0 = blocked | activation factor at 5 µM | actives 1.4% (n = 96,000) | AID 1024;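 active = activation factor of 2 or more for CYP2C9 at a 5 µM dose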
# CYP2C9 inh = human CYP2C9 inhibition; actives 20% (n = 96,000); CYP2C9 Supersomes, luciferin-H conversion, luminescence; AID 777; inhibition, % at 5 µM;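 active = blocking of liver enzyme CYP2C9 beyond about 50% at 5 µM, limit read from the data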
# CYP2C19 activ = activators of human cytochrome P450 2C19 | P33261 | recombinant CYP2C19, luciferin-H EGE luminescence; active compounds read high; 0 = fully inhibited enzyme, 1 = untreated enzyme | activation factor at 5 µM | 96,000 tested, under 10 active | AID 1025;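 active = activation factor of at least 2 at 5 µM in the primary screen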
# Target sequence (P33261 whole entry, looked up): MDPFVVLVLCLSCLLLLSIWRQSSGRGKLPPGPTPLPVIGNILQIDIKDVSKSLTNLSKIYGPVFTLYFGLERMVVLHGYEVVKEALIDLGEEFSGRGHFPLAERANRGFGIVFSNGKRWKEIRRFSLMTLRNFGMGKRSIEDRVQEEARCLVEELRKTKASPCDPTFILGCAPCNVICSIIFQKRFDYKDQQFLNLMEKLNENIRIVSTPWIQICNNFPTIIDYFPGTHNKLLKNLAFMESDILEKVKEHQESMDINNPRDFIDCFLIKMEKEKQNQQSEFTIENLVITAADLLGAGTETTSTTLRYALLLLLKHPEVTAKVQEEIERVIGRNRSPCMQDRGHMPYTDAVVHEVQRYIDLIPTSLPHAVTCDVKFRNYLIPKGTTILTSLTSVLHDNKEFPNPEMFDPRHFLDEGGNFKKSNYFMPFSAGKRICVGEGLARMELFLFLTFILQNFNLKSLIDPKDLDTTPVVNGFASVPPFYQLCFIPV
# Measles CPE = protection of cells from measles virus; Measles virus-infected cells, CPE protection, absorbance; protection (pct of control), % at 4 µM; actives 1.5% (n = 140,000); AID 841; in the data active = protection mostly above about 24%, no sharp cut-off; inactive = mostly below about 26%
# CYP2C19 inh = inhibitors of human CYP2C19 | P33261 | actives 21% (n = 96,000) | AID 778 | CYP2C19 Supersomes, luciferin-H EGE luminescence, 30 min | inhibition, % at 5 µM;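 active = CYP2C19 inhibition above a set limit at 5 µM in the primary screen, cut at about 50% in these data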
# Hits are given with their value; i = inactive; nt = not tested or not shown.
SMILES,CYP2C9 activ,CYP2C9 inh,CYP2C19 activ,Measles CPE,CYP2C19 inh
COc1ccc(CCNC(=O)CN(c2ccccc2OC)S(C)(=O)=O)cc1,i,97,i,i,93
COC(=O)c1sc2ccccc2c1-n1cccc1C(=O)C(=O)Nc1ccc(Cl)cc1,i,99,i,i,i
Cc1cc(OCC(=O)N2CCCC2)ccc1Cl,i,i,i,i,85
Cn1c(C(O)c2ccccc2)nc(Cl)c1Cl (configuration not stated),i,i,i,i,70
Cc1nc(SC2CC(=O)N(c3ccccc3)C2=O)nc2c1CCCC2 (configuration not stated),i,i,i,75,i
CCOC(=O)c1oc2ccc(Br)cc2c1CSc1nnc(C)s1,i,59,i,i,54
Cc1ccc(N/C=C(/C#N)c2ccsc2)cc1,i,i,i,i,64
CSc1nsc(/C=C/Nc2cccc(Cl)c2)c1C#N,i,65,i,i,i
Cc1ccc(N(CC(=O)N2CCn3c2nc2ccccc23)S(=O)(=O)c2c(C)n[nH]c2C)cc1,i,63.8,i,i,i
COC(Cc1nnc(SC)n1-c1ccccc1)OC,i,i,i,i,i
Cc1nc(-c2cccc(S(=O)(=O)N3CCCCCC3)c2)cs1,i,66,i,i,95
CCOC(=O)c1c(CN2CCC(C)CC2)oc2ccc(OC)cc12,i,i,i,i,52.5
CC(C)CCNC(=S)Nc1ccccn1,nt,nt,nt,i,nt
O=c1c2c3c(sc2nc2n1CCCCC2)CCCCC3,i,i,i,i,i
COc1ccccc1NC(=O)N(Cc1cccs1)Cc1cc2cc3c(cc2[nH]c1=O)OCO3,nt,nt,nt,i,nt
CCC(=O)N1N=C(c2c(-c3ccccc3)c3cc(Cl)ccc3[nH]c2=O)CC1c1ccco1 (configuration not stated),nt,nt,nt,i,nt
CCC(C)NC(=O)c1ccccc1NC(=O)C(C)N(c1ccccc1)S(C)(=O)=O (configuration not stated),i,i,i,i,59.2
CCOC(=O)N1CCN(c2ncnc3c2[nH]c2ccc(F)cc23)CC1,i,i,i,i,59.6
COc1ccc(-c2nn(-c3ccccc3)cc2/C=N/NC(=O)c2cccc(S(=O)(=O)Nc3ccccc3OC)c2)cc1,nt,nt,nt,i,nt
O=[N+]([O-])c1ccccc1CNC(Cc1ccccc1)c1ccccc1 (configuration not stated),i,i,i,i,90
CCOc1ccc(S(=O)(=O)NC(C)(C)C)cc1-c1nc2c(C(C)(C)C)nn(C)c2c(=O)[nH]1,i,66,i,i,i
Cc1noc(C)c1C(=O)NCc1cccs1,i,i,i,44.5,i
COc1ccc(S(=O)(=O)N(CC(=O)N2CCOCC2)Cc2ccccc2)cc1C,i,i,i,i,72
Cc1scc(C(=O)O)c1-c1c(C(=O)O)csc1C,nt,nt,nt,i,nt
O=C(Nc1ccc(Oc2ccc(NC(=O)C3CCCO3)cc2)cc1)C1CCCO1 (configuration not stated),i,54,i,i,i
SMILES,CYP2C9 activ,CYP2C9 inh,CYP2C19 activ,Measles CPE,CYP2C19 inh
Cc1ccc(C(=O)COC(=O)c2ccccc2NC(=O)c2ccccc2)cc1[N+](=O)[O-],nt,nt,nt,i,nt
CCC(=O)c1ccc(N2CCCCCC2)c(F)c1,i,52,i,i,68
CCC1(C)N=c2c(c(=O)n(C)c(=O)n2C)=NO1 (configuration not stated),i,i,i,i,i
CCCCOC(=O)Nc1ccccc1C(N)=O,i,i,i,i,i
CCOC(=O)c1ccc(N=Cc2nc(-c3ccccc3)oc2OC(C)=O)cc1,i,50,i,i,i
Cc1ncsc1C(=O)N1N=C2/C(=C/c3ccc(N4CCOCC4)cc3)CCCC2C1c1ccc(N2CCOCC2)cc1 (configuration not stated),i,i,i,nt,i
COc1cccc2c(=O)c(C/C=C(/C)Cl)c(C)[nH]c12,i,i,i,i,83.7
O=C(Nc1ccc(F)cc1)c1ccc(-n2ccnc2)nc1,i,96,i,i,100
O=C(COc1ccc(S(=O)(=O)N2CCCC2)cc1Cl)NC1CC1,i,i,i,i,i
CCc1ccc(NC(=O)c2ccccc2NC(=O)C2CCCO2)cc1 (configuration not stated),i,59,i,i,i
O=C1C2CC=CCC2C(=O)N1c1ccc(OCC(O)Cn2nnc3ccccc32)cc1 (configuration not stated),i,i,i,i,i
Cc1[nH]ccc(=O)c1OC1OC(CO)C(O)C(O)C1O (configuration not stated),nt,nt,nt,i,nt
Cc1ccc(C(=O)CCC(=O)Nc2cccnc2)cc1C,i,i,i,i,i
Cc1ccc(C(=O)N/C(=C\c2cccs2)C(=O)NCCCn2ccnc2)cc1C,i,54,i,i,i
Cn1c(-c2ccc(CN3CCCCC3)o2)nc2ccccc21,i,i,i,i,i
CCCC(=O)N(Cc1cc2ccccc2[nH]c1=O)c1ccccc1OC,i,87,i,38,65
COc1ccc(C)cc1NC(=O)CN1CCN(S(=O)(=O)c2ccc(Cl)cc2)CC1,i,64.7,i,i,65.8
Cc1ccc(C(c2nnnn2Cc2ccccc2)N2CCN(Cc3ccccc3)CC2)cc1 (configuration not stated),nt,nt,nt,i,nt
CCOC(=O)c1ccc(NC(=O)c2cc(S(=O)(=O)N3CCOCC3)ccc2O)cc1,i,i,i,i,i
CCOC(=O)c1cc2c(N)c(C(=O)c3cc(C#N)c(SC)nc3C)sc2nc1C,i,i,i,i,i
CSc1nc(-c2ccccc2)nn1C(=O)c1ccc(C)cc1,i,i,i,i,i
CCC(=O)OCC(=O)c1c(N)n(Cc2ccccc2)c(=O)n(C)c1=O,i,i,i,i,66
COc1ccc(NS(=O)(=O)c2ccc3c(c2)oc(=O)n3C)c(OC)c1,i,i,i,i,96
Oc1ccc(C=Nc2cccc3ncccc23)c(O)c1,i,i,i,i,i
COc1ccc(OC)c(NC(=O)Nc2cccc3ccccc23)c1,i,i,i,i,i
SMILES,CYP2C9 activ,CYP2C9 inh,CYP2C19 activ,Measles CPE,CYP2C19 inh
COc1ccc(S(=O)(=O)N(CC(=O)N2CCN(c3ccccc3)CC2)c2ccccc2)cc1,i,i,i,41.7,i
CC(=O)NCCn1c(SCC(=O)c2ccc(Cl)cc2)nc2ccccc2c1=O,i,i,i,i,i
CCC(C)(C)n1nnnc1C(c1ccc(OC)c(OC)c1)N1CCN(c2ccccc2)CC1 (configuration not stated),i,71,i,i,68
CCC(C)(C)n1nnnc1C(c1ccc(OC)c(OC)c1)N1CCN(c2ccc(OC)cc2)CC1 (configuration not stated),i,88,i,59,57
COc1cc(NS(=O)(=O)c2ccc3c(c2)oc(=O)n3C)cc(OC)c1OC,i,71,i,i,i
O=C(CSc1nc2ccccc2[nH]1)Nc1ccccc1F,i,83.5,i,i,63.7
Cc1ccc2c(CSc3nnc(C4CC4)n3N)cc(=O)oc2c1,i,i,i,i,78
Cc1ccc(S(=O)(=O)c2nc(NCc3ccc4c(c3)OCO4)sc2Cl)cc1,i,i,i,i,i
O=C(CCc1nc(-c2ccccc2)c(-c2ccccc2)o1)OCc1ccc(Cl)cc1,i,i,i,i,i

# From PubChem BioAssay
